Out of some 2,400 compounds screened, about 580 (24%) were called active. The list is a sample of the results. Values without a mark were called inactive.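 Rule for the calls: active = activity change at or above the mean plus 3 SD of buffer wells without dofetilide, per plate; inactive = the rest.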
These compounds were tested against Potassium voltage-gated channel subfamily KQT member 2 (Rattus norvegicus) (UniProt O88943) (assay: KCNQ2 potentiation in CHO cells – cell-based, FluxOR thallium flux, counter-screen for hERG block protector project, confirmation (AID 1942;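 note: normalized value minus buffer-control mean plus three SD of buffer wells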)). Conditions: FluxOR thallium flux fluorescence, at 10 µM, active compounds read high.
Chain of Potassium voltage-gated channel subfamily KQT member 2 (Rattus norvegicus) (O88943 whole entry, looked up): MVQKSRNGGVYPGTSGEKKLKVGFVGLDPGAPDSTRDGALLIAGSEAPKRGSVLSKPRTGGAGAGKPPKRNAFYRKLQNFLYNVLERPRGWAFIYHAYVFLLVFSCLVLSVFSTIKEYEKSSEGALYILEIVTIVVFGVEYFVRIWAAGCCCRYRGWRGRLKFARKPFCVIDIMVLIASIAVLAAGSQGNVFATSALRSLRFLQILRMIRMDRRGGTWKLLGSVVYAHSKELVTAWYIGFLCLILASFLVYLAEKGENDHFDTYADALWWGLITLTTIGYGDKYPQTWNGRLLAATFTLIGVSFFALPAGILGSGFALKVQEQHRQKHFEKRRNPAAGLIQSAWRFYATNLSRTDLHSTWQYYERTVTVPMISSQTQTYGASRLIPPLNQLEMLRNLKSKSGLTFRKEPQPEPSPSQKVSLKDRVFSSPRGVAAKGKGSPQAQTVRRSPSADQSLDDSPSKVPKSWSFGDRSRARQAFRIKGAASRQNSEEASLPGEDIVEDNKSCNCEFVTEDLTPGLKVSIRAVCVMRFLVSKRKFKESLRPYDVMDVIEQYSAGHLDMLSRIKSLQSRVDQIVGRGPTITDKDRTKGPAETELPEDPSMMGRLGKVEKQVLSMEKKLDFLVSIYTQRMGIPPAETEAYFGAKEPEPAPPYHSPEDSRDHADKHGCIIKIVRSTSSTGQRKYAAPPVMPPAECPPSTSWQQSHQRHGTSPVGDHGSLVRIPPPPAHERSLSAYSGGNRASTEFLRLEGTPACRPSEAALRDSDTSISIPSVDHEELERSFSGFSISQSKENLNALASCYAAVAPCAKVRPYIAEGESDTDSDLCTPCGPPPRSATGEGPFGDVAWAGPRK

| SMILES | activity change, less the hit threshold |
| --- | --- |
| Cc1ccc2c(c1)N(CCC(=O)NCc1cccnc1)C(=O)CO2 | -10.8% |
| Cc1ccc(C(=O)Nc2sc3c(c2C(=O)O)CCCCC3)o1 | -23.9% |
| Cc1ccc(N=Cc2cc(Cl)cc(Cl)c2O)nc1 | 22.5% (active) |
| Cc1cccc(NC(=S)c2nc3ccccc3s2)c1 | -23.6% |
| O=C(Nc1cccc2[nH]ncc12)c1ccc(F)cc1 | -24.7% |
| CCn1ccnc1CN1CCCC(CO)(Cc2cccc(OC)c2)C1 (stereo unspecified) | -24.6% |
| C=CCn1c2ccccc2c(=O)c2cc(C#Cc3ccsc3)ccc21 | -16% |
| CCCCOC(=O)Nc1nnc(C(C)C)s1 | -15.9% |
| O=S(=O)(Nc1ccc(Cc2ccncc2)cc1)c1ccc(Cl)c(Cl)c1 | -20.9% |
| Cc1cc(N2C(=O)C(O)=C(C(=O)c3cccs3)C2c2ccccc2)no1 (stereo unspecified) | -22.8% |
| COC(=O)c1ccc(Oc2ccc(S(=O)(=O)N3CCCCC3)cc2N)cc1 | -21% |
| CCOC(=O)c1[nH]c(=O)[nH]c1COC(=O)c1cc2ccccc2o1 | -20.5% |
| CC1=NN(C(=O)c2ccc(Cl)cc2)C(O)(c2ccccc2)C1 (stereo unspecified) | -5.5% |
| Cc1cc(=O)[nH]c(SCC(=O)Nc2ccccc2C#N)c1C#N | -14.5% |
| Cc1ccc(N2CCN(C(=O)N3CCCC3)CC2)cc1C | 3.3% (active) |
| CCN(CCCn1c(=S)[nH]c2ncccc2c1=O)c1ccccc1 | 10.4% (active) |
| C/C(Cl)=C\Cn1c(O)c(N=NC(N)=S)c2cc(Br)ccc21 | 16.1% (active) |
| COc1cc(NC(=O)c2ccccc2)c(OC)cc1NC(=O)Cc1ccc(Br)cc1 | 12.3% (active) |
| C=CCN(CC=C)C(=S)NC(=O)c1ccc(C)c(Br)c1 | 135% (active) |

| SMILES | activity change, less the hit threshold |
| --- | --- |
| O=C(O)c1ccc2c(c1)C(=O)N(c1cc([N+](=O)[O-])ccn1)C2=O | -1.1% |
| Cc1csc(NC(=O)c2cn3ccccc3n2)n1 | -15.1% |
| O=C(Nc1ccc(Cl)c(-c2nc3ccccc3[nH]2)c1)c1cccnc1 | -40.7% |
| CN1C(=O)/C(=N/OC(=O)c2ccccc2)c2ccccc21 | -19.8% |
| Cc1cccc(C)c1NC(=O)Cn1cnc2c(=O)n(C)c(=O)n(C)c21 | -15.2% |
| Cc1ccc2nc(-c3ccccn3)cc(C(=O)NC3CCN(C)CC3)c2c1 | -23.8% |
| CC(=O)Nc1ccc(S(=O)(=O)N2CCC(NC(=O)c3ccccc3)CC2)cc1 | -20.1% |
| Oc1ccc(N2CCN(C(c3cccnc3)c3nnnn3Cc3ccccc3)CC2)cc1 (stereo unspecified) | -10.2% |
| Cc1ccc(C2C(C#N)=C(N)OC3=C2C(=O)CC(C)(C)C3)s1 (stereo unspecified) | -16.9% |
| COc1cc(NS(=O)(=O)c2ccc(NC(=S)Nc3ccccc3)cc2)nc(OC)n1 | -20.8% |
| COC(=O)c1c(NC(=O)C2CC=CCC2C(=O)O)sc(C)c1C (stereo unspecified) | -12.3% |
| CCOC(=S)NC(=O)c1sc2ccccc2c1Cl | 51.3% (active) |
| COC(=O)c1c(NS(=O)(=O)c2ccc3ccccc3c2)sc2c1CCCC2 | -15.5% |
| CC(NC(=O)NC1CCCCC1)c1ccc2c(c1)OCO2 (stereo unspecified) | 51% (active) |
| O=C(NC(=S)Nc1cccnc1)c1cc2ccccc2o1 | 10.1% (active) |
| O=C(CNC(=S)NC(=O)c1ccc(Br)o1)c1ccccc1 | -11.7% |
| C=CCn1c(SCC(=O)NCC2CCCO2)nnc1-c1ccccc1 (stereo unspecified) | -13% |
| Clc1ccc(N=NN2CCOCC2)cc1 | -5.2% |
| Cn1c(/N=C/c2c(O)ccc3ccccc23)nc2ccccc21 | -14.8% |

| SMILES | activity change, less the hit threshold |
| --- | --- |
| COc1ccc(-c2csc(NC(=S)NC(=O)c3ccco3)n2)cc1Br | -3.7% |
| CNC(=O)c1ccc(NC(=O)CN2c3cccc4cccc(c34)S2(=O)=O)cc1 | -18.1% |
| COc1ccc(-c2csc(NC(=S)NC(=O)c3ccc4ccccc4c3)n2)cc1OC | -11.9% |
| COc1ccc(-n2nc(C)cc2Nc2ccccc2C(=O)O)cc1 | 21.8% (active) |
| CCCCCOc1ccc(C2C(C(C)=O)=C(C)Nc3ncnn32)cc1OC (stereo unspecified) | -11.7% |
| Cc1nnc(C)n1/N=C/c1cc(Br)cc(Br)c1O | 17.8% (active) |
| Oc1c(Cl)cc(Cl)cc1/C=N/c1nccs1 | 32.3% (active) |
| Cc1cc2nccc(-c3ccc(Cl)cc3Cl)n2n1 | -9.7% |
| O=C(COc1ccccc1)Nc1ccc(F)cc1 | -28.9% |
| CC(=O)NCCc1nc2cc(NC(=O)c3ccc(Cl)cc3)ccc2n1C | -14.1% |
| COc1cc(C2NC(=O)NC(O)(C(F)(F)F)C2C(C)=O)cc(OC)c1OC (stereo unspecified) | -20.3% |
| C/C(N)=C(/C#N)C(=O)COC(=O)C1CCC(C(C)(C)C)CC1 (stereo unspecified) | -10% |
| Cc1cccc(C(=O)NC(=S)NNC(=O)c2ccc(Cl)cc2)c1 | -29% |
| CCOC(=O)c1c(NS(C)(=O)=O)sc2c1CCC(C)C2 (stereo unspecified) | 26.3% (active) |
| S=c1nc(-c2ccccc2)[nH]n1-c1ccccc1 | 51.8% (active) |
| O=C1OCCC1Sc1nc2ccccc2c(=O)n1Cc1ccc(F)cc1 (stereo unspecified) | -2% |
| O=C(COC(=O)c1cnccn1)c1ccc(Cl)cc1 | -17% |
| O=C(NC(=S)Nc1cccc([N+](=O)[O-])c1)c1ccco1 | -20.7% |

— PubChem BioAssay AID1942 (Johns Hopkins Ion Channel Center, 2009)
